Data on 13 compounds can be found in PubChem BioAssay (NCI).

Some test systems named below: SR leukemia; RPMI-8226 leukemia; OVCAR-8 ovarian; OVCAR-5 ovarian; OVCAR-4 ovarian; SK-OV-3 ovarian; IGROV1 ovarian; OVCAR-3 ovarian; HS 578T breast; NCI/ADR-RES ovarian.
What all share (assay): NCI-60 one-dose screen, 48 h (100 = growth as untreated, 0 = no growth, -100 = all killed)
Conditions in all cases: 10 µM unless noted

Compounds without any hit were thinned out: in the full panel of roughly 83,000, 20% have a hit.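 In brief: 96-well plates, 48 h treatment, single concentration, percent growth endpoint.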 Unmarked numbers belong to inactive results. Active and inactive are the calls of the source. How the source made its calls: active means growth percent below 10; inactive means the rest.

For `CCN(CC)CC(O)COc1c(Br)c(Br)c(Br)c2c1OC(C)(C)C2` (stereo not given), the growth is 16.7% in the test with SR leukemia; 85.5% in the test on RPMI-8226 leukemia; 126% in the test on OVCAR-8 ovarian; 93.2% with OVCAR-5 ovarian; 82.9% with OVCAR-4 ovarian; 97.9% in the test on SK-OV-3 ovarian. For the same compound, the growth is 607% with IGROV1 ovarian, 14% in the test with OVCAR-3 ovarian, -69.4% (active) in the test with HS 578T breast and 85% in the test on NCI/ADR-RES ovarian.
On to `Fc1cc2c(cc1Cl)N(c1ncnc3ccc(-c4ccc5n[nH]nc5c4)cc13)CC2`, for which the growth in the test on SR leukemia is 66.8%; with RPMI-8226 leukemia it was 92%; in the test on OVCAR-8 ovarian, 85.6%; with OVCAR-5 ovarian it was 76.5%; with OVCAR-4 ovarian it was 81.3%; with SK-OV-3 ovarian, 95.6%. The growth with IGROV1 ovarian is 32.2%; in the test with OVCAR-3 ovarian, 69%; with HS 578T breast, 58.2%; in the test on NCI/ADR-RES ovarian, 87.3%.
Consider `c1ccc([P+](c2ccccc2)(c2ccccc2)c2ccc3c4ccc([P+](c5ccccc5)(c5ccccc5)c5ccccc5)c5cccc(c6cccc2c63)c54)cc1`, for which the growth with SR leukemia was 14.7%; in the test with RPMI-8226 leukemia, -8.35% (active); with OVCAR-8 ovarian it was 14.2%; in the test on OVCAR-5 ovarian it was 24.3%; in the test with OVCAR-4 ovarian it was 23.6%; in the test with SK-OV-3 ovarian, -7.17% (active). The growth was 6.28% (active) in the test on IGROV1 ovarian, 19.3% with OVCAR-3 ovarian, 15.8% in the test with HS 578T breast and 72% with NCI/ADR-RES ovarian.
Consider `CCCCNC(=O)CC1=C(C)/C(=C/c2[nH]c(-c3ccc[nH]3)cc2OC)N=C1C`, for which the growth in the test with SR leukemia is -16.8% (active); with RPMI-8226 leukemia, 39.2%; in the test with OVCAR-8 ovarian, 20.5%; in the test with OVCAR-5 ovarian it was 50.2%; in the test with OVCAR-4 ovarian, 39.7%; in the test with SK-OV-3 ovarian it was 51.7%. The growth with IGROV1 ovarian is 49.2%; with OVCAR-3 ovarian, 24.4%; with HS 578T breast, 43.1%; in the test with NCI/ADR-RES ovarian, 30.1%.
For `COc1ccc(OC)c(-c2nc(SCC(=O)c3ccc(C#N)cc3)[nH]c(=O)c2C#N)c1`, the growth in the test on SR leukemia is 97.3%; in the test on RPMI-8226 leukemia, 114%; in the test with OVCAR-8 ovarian, 99.3%; with OVCAR-5 ovarian, 89.5%; with OVCAR-4 ovarian, 106%; in the test on SK-OV-3 ovarian, 78%. In addition, the growth is 96.4% with IGROV1 ovarian, 89.4% in the test with OVCAR-3 ovarian, 102% with HS 578T breast and 97.4% in the test with NCI/ADR-RES ovarian.
In the case of `CCCCCCCCCCC(CN(CC)CC)C(O)c1ccccc1` (stereo not given), the growth with SR leukemia is -17.6% (active); in the test with RPMI-8226 leukemia it was 9.59% (active); in the test on OVCAR-8 ovarian it was 53.6%; in the test with OVCAR-5 ovarian, 49.7%; in the test with OVCAR-4 ovarian it was 47.5%; in the test on SK-OV-3 ovarian, 54.9%. The growth in the test with IGROV1 ovarian is 40.7%; in the test on OVCAR-3 ovarian it was 37.7%; with HS 578T breast, 45%; with NCI/ADR-RES ovarian, 33.6%.
Consider `CCOC(=O)n1cc(-c2nonc2-c2cn(C(=O)OCC)c3ccc(Br)cc23)c2ccccc21`, for which the growth with SR leukemia is 78.4%; in the test on RPMI-8226 leukemia it was 88.9%; in the test with OVCAR-8 ovarian, 85.6%; in the test with OVCAR-5 ovarian, 64.4%; in the test on OVCAR-4 ovarian, 79.1%; with SK-OV-3 ovarian, 79.8%. Also, the growth is 52.6% in the test on IGROV1 ovarian, 79.1% in the test with OVCAR-3 ovarian, 87% in the test with HS 578T breast and 86.5% in the test with NCI/ADR-RES ovarian.
For the compound `COC(=O)CC[C@H](C)[C@H]1CC[C@H]2[C@@H]3CC[C@@H]4CC5(CC[C@]4(C)[C@H]3CC(=O)[C@]12C)Nc1ccccc1NC5=NC(C)(C)C` (stereo not given in full), the growth in the test on SR leukemia is 50%; with RPMI-8226 leukemia it was 58.4%; in the test on OVCAR-8 ovarian it was 87.5%; with OVCAR-5 ovarian, 89.1%; in the test with OVCAR-4 ovarian, 57.5%; in the test on SK-OV-3 ovarian, 97%. For the same compound, the growth in the test with IGROV1 ovarian is 93.8%; with OVCAR-3 ovarian, 76%; with HS 578T breast, 88.7%; with NCI/ADR-RES ovarian, 94.9%.
Take `N#Cc1c(-c2ccccc2)cc(-c2ccccc2)n(CCCC(=O)Nc2ccccc2N)c1=O`: the growth was 22.4% in the test with SR leukemia; 48.9% in the test on RPMI-8226 leukemia; 69.1% with OVCAR-8 ovarian; 95% in the test on OVCAR-5 ovarian; 91.9% in the test with OVCAR-4 ovarian; 95.6% in the test with SK-OV-3 ovarian. Also, the growth is 51.7% in the test on IGROV1 ovarian, 26.2% in the test with OVCAR-3 ovarian, 43.5% in the test with HS 578T breast and 39.5% with NCI/ADR-RES ovarian.
For the compound `CSc1oc(C)nc1[P+](c1ccccc1)(c1ccccc1)c1ccccc1`, the growth in the test on SR leukemia is 30.6%; with RPMI-8226 leukemia, 6.31% (active); in the test on OVCAR-8 ovarian, 60.1%; in the test with OVCAR-5 ovarian, 83.1%; with OVCAR-4 ovarian, 34.6%; in the test with SK-OV-3 ovarian, 57.7%. The growth was 60.6% with IGROV1 ovarian, 36.9% in the test with OVCAR-3 ovarian, 55% in the test with HS 578T breast and 106% in the test with NCI/ADR-RES ovarian.
Take `Oc1ccc(Cl)cc1/C=N\NC(=S)N/N=C/c1cc(Cl)ccc1O`: the growth with SR leukemia was 20.2%; in the test on RPMI-8226 leukemia, 29.8%; with OVCAR-8 ovarian, 17.6%; with OVCAR-5 ovarian, 69.7%; with OVCAR-4 ovarian, 29.6%; in the test with SK-OV-3 ovarian it was 58.6%. Further, the growth in the test with IGROV1 ovarian is 22.2%; with OVCAR-3 ovarian, 12.7%; in the test on HS 578T breast it was 57.9%; in the test on NCI/ADR-RES ovarian, 14.7%.
For the compound `O=C(Nc1ccc(Oc2cccc(Cl)c2)c(Cl)c1)c1cccnc1`, the growth in the test with SR leukemia is 19.9%; in the test with RPMI-8226 leukemia it was 11.9%; in the test with OVCAR-8 ovarian it was 32.1%; with OVCAR-5 ovarian it was 71.2%; with OVCAR-4 ovarian it was 47.8%; in the test with SK-OV-3 ovarian it was 34.3%. The growth is 42.1% in the test with IGROV1 ovarian, 2.66% (active) in the test on OVCAR-3 ovarian, 31.1% in the test on HS 578T breast and 11.9% with NCI/ADR-RES ovarian.
Turning to `CC(C)(C)CC(C)(C)NC(=O)Nc1ncccc1OCc1ccccc1`, the growth is 89.4% with SR leukemia; 84.9% in the test on RPMI-8226 leukemia; 99.4% in the test with OVCAR-8 ovarian; 91.6% in the test with OVCAR-5 ovarian; 84.3% with OVCAR-4 ovarian; 104% in the test with SK-OV-3 ovarian. The growth in the test with IGROV1 ovarian was 93.9%; in the test on OVCAR-3 ovarian, 98.5%; in the test on HS 578T breast it was 106%; with NCI/ADR-RES ovarian, 86.2%.
